# Experimental data: PubChem BioAssay AID743446 (Broad Institute, 2014)
# Results with a measured potency or affinity are listed apart. A number with no mark means an inactive call. No rule for the calls is given here.
# Assay: HEK293 cell cytotoxicity, dose response, cytotoxicity control, plate reader, cherry-picked samples (AID 743446)
# Conditions: active compounds read low; at 26 µM unless noted
row,Structure (SMILES),max activity
1,COc1ccc(-c2cc(C)nc3c(-c4ccccc4)cnn23)cc1,-10.2%
2,N#C[C@@H]1[C@H](c2ccc(C#Cc3ccccc3F)cc2)[C@@H](CO)N1C(=O)C1CCCC1,-15.6%
3,O=C(c1cc(-c2ccccc2Cl)on1)N1CCCC1,27.2%
4,CCCCn1nnnc1C(c1cc2ccccc2o1)N1CCN(c2ccncc2)CC1 (stereo not given),11.8%
5,COc1ccc2[nH]c3c(c2c1)CCN1C(=O)N([C@@H](C)C(=O)NCc2ccc(C)cc2)C(=O)[C@]31C,-9.06% [at 6 µM]
6,CCOC(=O)c1sc(NC(=O)Nc2ccccc2F)nc1C,-21.8% [at 0.05 µM]
7,CCCCc1ccc(NC(=O)c2cnccn2)cc1,-14.3% [at 3 µM]
8,CC(C)(C)c1ccc(C(=O)NCCOc2ccccc2F)cc1,23.5%
9,CC1CN(C(=O)c2cccc(S(=O)(=O)Nc3cc(Cl)ccc3Cl)c2)CC(C)O1 (stereo not given),5.34%
10,CCOc1ccc(C(=O)Nc2nnc(SCC(=O)NCC3CCCO3)s2)cc1 (stereo not given),27.5% [at 3 µM]
11,Cc1ccc(-c2nc(-c3ccncc3)no2)cc1C,-14.8%
12,COC(=O)c1ccc(Nc2cc(C)nc3ccc(C)cc23)cc1,-31.7% [at 12 µM]
13,Cc1ccc(-c2cc(C(=O)N3CCOCC3)no2)cc1,-12% [at 6 µM]
14,COCCn1c(C)cc(C(=O)CSc2nc3ccccc3s2)c1C,-17.4%
15,CN(C)c1ccc(C2NC(=O)c3ccccc3N2)cc1 (stereo not given),20.5% [at 0.1 µM]
